From PubChem BioAssay AID743126 (The Scripps Research Institute Molecular Screening Center, 2013) come the findings set out here.

Each structure is given as a SMILES string. The campaign covered roughly 370,000 compounds. About 2,100 (0.57%) were called active. For the sample, actives were picked, then their nearest neighbours and some compounds at random. Unmarked numbers belong to inactive results.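 How the source made its calls: active means inhibition above mean plus 3 SD of compounds lying within the high and low control bounds (cut at about 19% in these data); inactive means the rest.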

Sequence of Group 3 secretory phospholipase A2 (Homo sapiens) (Q9NZ20 whole entry, looked up): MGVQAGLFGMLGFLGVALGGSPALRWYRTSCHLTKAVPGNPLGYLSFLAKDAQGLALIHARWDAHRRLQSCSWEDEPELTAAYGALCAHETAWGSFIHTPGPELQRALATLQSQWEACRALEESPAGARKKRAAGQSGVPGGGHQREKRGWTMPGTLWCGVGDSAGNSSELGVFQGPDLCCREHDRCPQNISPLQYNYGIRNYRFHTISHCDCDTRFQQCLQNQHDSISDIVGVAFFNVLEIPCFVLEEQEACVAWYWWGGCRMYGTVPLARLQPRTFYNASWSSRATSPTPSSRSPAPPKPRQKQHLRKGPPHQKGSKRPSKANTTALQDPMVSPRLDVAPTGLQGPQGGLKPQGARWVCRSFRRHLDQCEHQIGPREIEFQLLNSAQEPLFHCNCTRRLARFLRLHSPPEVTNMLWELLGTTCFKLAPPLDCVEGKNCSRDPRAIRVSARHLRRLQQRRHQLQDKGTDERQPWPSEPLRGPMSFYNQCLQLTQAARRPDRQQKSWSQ

This assay has as its target Group 3 secretory phospholipase A2 (Homo sapiens) (UniProt Q9NZ20). In words: HGIII-sPLA2 enzyme inhibition – biochemical, QFRET, BODIPY PC-A2 liposome substrate, primary screen (AID 743126).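 Further: 0% = median of test compound wells and 100% = no enzyme DMSO wells.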 Particulars: QFRET BODIPY PC-A2 liposome hydrolysis, fluorescence; at 12.2 µM; hits give high values.
As a reminder, the inhibition is the relative decrease from the control value, in per cent. As for `O=C(CCCCCN1C(=O)C2C3C=CC(C3)C2C1=O)Nc1ccccc1` (stereo not given), the inhibition is -2.11%.
As for `Cc1ccc(NC(=O)CN(C)Cc2ccc(F)cc2)c([N+](=O)[O-])c1`, the inhibition was -1.08%.
With `COc1ccc(/C=C2\CC3(OC(C)=O)CCCN2C3)cc1` (stereo not given) the figure was 2.59%; with `COc1ccc(-c2ccc(Nc3ccc(S(=O)(=O)N4CCCC4)cc3)nn2)cc1OC`, 27.2% (active).
With `O=S1(=O)c2ccc(N3CCN(Cc4ccccc4F)CC3)cc2Oc2ccccc2CN1Cc1cn(Cc2ccc(Cl)cc2)nn1` the figure was -0.32%; with `COc1ccc(/C=C(/NC(=O)c2ccco2)C(=O)Nc2ccc(C(C)=O)cc2)cc1`, 10.6%; with `COc1ccc(C(=O)NNC(=S)NC(=O)c2ccccc2)cc1`, 31.9% (active).
With `C[C@H]1CCC/C=C/C(=O)c2c(O)cc(O)cc2CC(=O)O1` the figure was 4.76%; with `O=C(CCS(=O)(=O)c1ccccc1)Nc1ccc(Cl)c(Cl)c1`, -9.24%; with `COc1cccc(CNCc2ccc3c(c2)OCO3)c1`, 3.34%.
Turning to `Cc1ccc(S(=O)(=O)N2CCOCC2)cc1C(=O)Nc1ccccc1N1CCCC1`, the inhibition was 1.07%.
In the case of `COc1cccc(N(C)C(=O)[C@@H](C)[C@@H](O)c2ccc3ccccc3c2)c1`, the inhibition is -10.3%.
As for `Cc1cc2cc(CNC(=O)c3cccs3)ccc2[nH]1`, the inhibition is 1.16%.
In the case of `CCSc1nnc(SCC(=O)NNC(=O)c2ccccc2F)s1`, the inhibition is 4.1%.
Consider `CC(C)C(C#CC1CC1)N(Cc1ccc2c(c1)OCO2)C(N)=NC(=O)/C=C/c1cccc(C(F)(F)F)c1` (stereo not given), for which the inhibition was 3.76%.
On to `COc1ccc2c(c1)c(=Cc1ccc(N(C)C)cc1)c1cc(-c3ccccc3)[n+](C)n12`, for which the inhibition is 31.7% (active).
In the case of `Cc1c(Cl)cccc1NC(=S)NCC(O)c1ccccc1` (stereo not given), the inhibition is 8.54%.
In the case of `COc1ccc(C(=O)CSc2nnc(-c3cnccn3)n2-c2ccc(C)cc2)cc1`, the inhibition was -19.7%.
Consider `CCCC1CCC2(CCCN2CCOC(=O)NCc2ccccc2)CC1` (stereo not given), for which the inhibition is 0.68%.
The result for `Cc1cc(=O)[nH]c(SCC(=O)Nc2ccc(F)cc2F)n1` reads -0.22%.
With `CC(C)c1ccc(NC(=S)NC2CC3C=CC2C3)cc1` (stereo not given) the figure was 0.31%.
With `Cc1ccc(NC(=O)C2CC2c2ccccc2)cc1` (stereo not given), the inhibition is -0.8%.
Consider `CN[C@H]1C[C@H]2c3cc(N4CCOCC4)ccc3CCN2C[C@H]1[C@H](C)O`, for which the inhibition was 7.01%.
For the compound `CC(C(=O)Nc1ccccc1-c1ccccc1)N1CCOCC1` (stereo not given), the inhibition is 19.6% (active).
`CCOC(=O)C1(Cc2cccc(OC)c2)CCN(C(C)COC)CC1` (stereo not given): the inhibition is -1.08%.
As for `CC1Oc2ccccc2N(Cc2cccnc2)C1=O` (stereo not given), the inhibition is 7.65%.
With `CC(NCc1ccco1)C(=O)N1CCCCC1` (stereo not given) the figure was 3.8%; with `COC(=O)[C@]12C[C@H](CC(=O)NCc3ccccc3)C(=O)N(CCC3=CCCCC3)C1=C[C@H](C(C)C)O[C@@H]2C1CC1`, -0.06%; with `CCCCNC(=O)C[C@@H]1C(=O)N(CCc2ccc(Cl)cc2)C2=CCCC[C@]21C(=O)OCC`, -11%.
Consider `O=C1Nc2ccccc2OC1CC(=O)N1CCCCCCC1` (stereo not given), for which the inhibition is 1.64%.
With `CSc1ccc(NC(=O)/C=C/C(=O)O)cc1` the figure was 22.1% (active); with `O=C(N/N=C1\CCSC1)c1cc(Cl)ccc1O`, 13.2%; with `CCOC(=O)N1CCN(C(=O)C[C@H]2C[C@@]3(C(=O)OC)C(=C[C@H](C(C)(C)C)O[C@@H]3C)N(Cc3ccc(Cl)cc3Cl)C2=O)CC1`, -6.16%.
In the case of `O=C(CSc1ccccc1F)NC1CCS(=O)(=O)C1` (stereo not given), the inhibition is 1.4%.
The result for `Cc1ccc2c(c1)N(CC(=O)N1CCCc3ccccc31)C(=O)C(C)O2` (stereo not given) reads 0.55%; that for `CCOC(=O)C(CC)Sc1ncnc2c1nnn2-c1ccc(F)cc1` (stereo not given), -1.68%; that for `CN(C(N)=NC(=O)/C=C/c1ccccc1)C(C#Cc1ccccc1)Cc1ccccc1` (stereo not given), 2.67%.
In the case of `CCn1c(-c2ccncc2)n[nH]c1=S`, the inhibition is 3.35%.
For the compound `O=C1CC[C@@H](COc2ccc3[nH]cc(-c4ccccc4)c3c2-c2ccccc2)N1`, the inhibition was -47.7%.
As to `Cc1cccc(C(=O)NC(=S)N(C)C2CCCCC2)c1`, the inhibition is 7.08%.
With `O=C(NNC(=S)Nc1ccc(Br)cc1Cl)c1ccco1` the figure was 26.4% (active); with `C=CC[n+]1c(-c2ccc(C)cc2)csc1NNC(=O)Nc1ccccc1`, 2.33%; with `O=[N+]([O-])c1cc([N+](=O)[O-])c2cccnc2c1O`, 2.18%.
For the compound `C[C@@H]1ON(C)[C@H]2C[C@H]3c4[nH]c5cccc(-c6ccc7c(c6)OCO7)c5c4CCN3C[C@@H]12`, the inhibition is -5.9%.
For the compound `COCC(=O)N[C@@H]1C[C@@H]2O[C@@H](CO)CC[C@@H]2O[C@@H]1CCc1ccc(-c2ccccc2)cc1`, the inhibition was -1.64%.
Consider `CN(C)C(=S)Nc1ccc(Br)cc1Cl`, for which the inhibition was 1.77%.
Regarding `COC(=O)c1ccc(NC(=S)Nc2cccc(C)n2)cc1`, the inhibition was 7.29%.
For the compound `CCC(c1ccc(NC(=O)OC(C)(C)C)cc1)c1cc(OC)cc(OC)c1` (stereo not given), the inhibition was -18.5%.
The result for `CCc1cc(-c2n[nH]c(=S)n2CC(C)C)cs1` reads 19.6% (active); that for `O=C(CNC(=O)c1ccccc1)OC(C(=O)Nc1cc([N+](=O)[O-])ccc1F)c1ccccc1` (stereo not given), 10.8%; that for `O=C(CSc1nc2ccccc2s1)NN=Cc1ccc(O)cc1O`, -23%.
As to `CCC(=O)OCCCN1C(=O)CCC12CCC(c1ccccc1)CC2` (stereo not given), the inhibition was -0.68%.
Turning to `C=CCn1c(C23CC4CC(CC(C4)C2)C3)n[nH]c1=S`, the inhibition was 23.5% (active).
Take `CC(C)c1cc(C(=O)N/N=C/c2ccoc2)c(O)c(C(C)C)c1`: the inhibition is 22.1% (active).
For the compound `O=C(CSc1nnc(-c2cccs2)n1Cc1ccco1)c1ccc2c(c1)OCO2`, the inhibition is -35.9%.
With `CCc1ccc(NC2Nc3cc(C)nn3S2)cc1` (stereo not given) the figure was 23.9% (active); with `O=C(CCl)NC1CCCCN(Cc2cccc(C(F)(F)F)c2)C1=O` (stereo not given), 7.99%.
As for `CCOc1ccc(Br)cc1CSC(=N)N`, the inhibition is 34.9% (active).
For `COc1ccc(Cn2ccc3ccc(-c4ccc5ccn(Cc6ccccc6C)c5c4)cc32)cc1`, the inhibition is 3.9%.
Take `CC(C)(C)C(=O)c1c(N)[nH]c(C(=O)c2ccccc2)c1-c1ccc(F)cc1`: the inhibition was 5.32%.
For the compound `CCn1c(SCC(=O)Nc2ccccc2F)nc2c(c1=O)SC(C)C2` (stereo not given), the inhibition was 0.02%.
The result for `Cc1sc2nc(SCC(=O)c3ccc(O)c(O)c3)n(Cc3ccco3)c(=O)c2c1C` reads 23.9% (active).
On to `CCCCC(=O)N[C@@H]1CC[C@@]23CCCN2C(=O)CCC[C@H]3[C@H]1C`, for which the inhibition is 7.19%.
For `CC(C)(C)c1cc2cccnc2n1Cc1ccccc1`, the inhibition is 8.03%.
Turning to `Cc1c(C(C)c2ccccc2O)[nH]c2ccccc12` (stereo not given), the inhibition is -10.4%.
With `COC(=O)[C@]12C[C@H](CC(=O)NCC34CC5CC(CC(C5)C3)C4)C(=O)N(Cc3ccc(Cl)cc3Cl)C1=C[C@H](COCc1ccccc1)O[C@@H]2C`, the inhibition is -6.39%.
The result for `O=C(NNC(=S)NC(=O)c1cn(-c2ccccc2)nc1-c1ccccc1)c1ccncc1` reads 19.6% (active); that for `CCn1c(SCC(C)=O)nc2sc3c(c2c1=O)CCCC3`, -63%.
Take `CC(=O)N1CCCN(C2=Nc3ccccc3Sc3ccccc32)CC1`: the inhibition was -5.38%.
For `O=C(NCCC1=CCCCC1)C1CCN(S(=O)(=O)c2ccc(Cl)s2)CC1`, the inhibition is -2.99%.
`COc1ccnc2c1c(=O)n(Cc1cccc(F)c1)c(=O)n2C`: the inhibition was 0.58%.
Turning to `CCOC(=O)[C@]12CCCC3=C1N(CCC3)C(=O)[C@@H](CC(=O)NCc1cccs1)C2`, the inhibition is -0.88%.
As to `CCCC[C@H](C(=O)N(CC)c1ccccc1)[C@@H](O)c1ccc2ccccc2c1`, the inhibition is -3.7%.
In the case of `CCCCNC(=O)c1ccc(-n2c(=S)[nH]c3ccccc3c2=O)cc1`, the inhibition is 4.64%.
With `CCCCn1c(=S)[nH]c2ncccc2c1=O` the figure was 2.69%; with `COc1ccc(-n2c(SCC(=O)Nc3ccc(C)c(Cl)c3)nc3ccccc3c2=O)cc1`, 14.2%; with `CCOC(=O)[C@]12CCCCC/C=C\1N(Cc1ccc(OC)cc1)C(=O)[C@H]2CC(=O)NCc1ccc(C)o1`, -4.43%.
As to `CCN(CC)C(=O)CC[C@@H]1CC[C@]2(CCCN(S(=O)(=O)C3CCCCC3)C2)O1`, the inhibition was 11.9%.
In the case of `CC1=CC(C)(C)NC(=S)N1c1ccccc1`, the inhibition was 20.1% (active).
For `O=C(NN1C(=O)C2C3C=CC(C3)C2C1=O)c1ccco1` (stereo not given), the inhibition is 22.3% (active).
For the compound `C=CCN1[C@H](CC(C)C)COc2cccc(N3CCCC3)c2S1(=O)=O`, the inhibition was 10%.
As to `CSc1ccccc1NC(=O)CN(C)CC(=O)Nc1ccc(Cl)cc1[N+](=O)[O-]`, the inhibition is -3.92%.
Consider `COC(=O)c1ccc2nc(-c3ccccc3)c(Cc3ccc(OC)cc3C)n2c1`, for which the inhibition was -8.3%.
The result for `Nc1[nH]c(C(=O)c2ccc(Br)cc2)c(-c2ccc3c(c2)OCO3)c1C(=O)NCCc1c[nH]c2ccccc12` reads -43.9%; that for `CCOC(=O)NC(=O)/C(C#N)=C\c1ccccc1`, 22.2% (active); that for `Cc1ccc(CSc2nnc(SCC(=O)NN=Cc3cc(Br)ccc3F)s2)cc1`, 8.12%.
The result for `COc1ccc(C2CC=C(C(=O)O)C(c3ccccc3F)N2S(=O)(=O)c2ccc(C)cc2)cc1OC` (stereo not given) reads -7.23%.
As to `NC(c1csc(NC(=O)Nc2cccc(C(F)(F)F)c2)n1)C1CCCCC1` (stereo not given), the inhibition was 6.78%.
The result for `CCc1ccccc1NC(=O)CSc1nnc(-c2cccs2)o1` reads 0.47%; that for `CCOC(=O)C1(Cc2cccc(OC)c2)CCCN(C(=O)CCSC)C1` (stereo not given), 19.5% (active).
